Reference: PubChem BioAssay (NCATS)
Calls of active or inactive are those of the source. How the calls were made is not given here.

System: HIV-1 nucleocapsid protein NCp7 (binding to TG oligonucleotide)
Assay: HIV Nucleocapsid (AID 346);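 further: potency is for inhibitors that block NC binding and lower polarization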
Details: HIV-1 NC / fluorescein-TGTGTGTG probe, fluorescence polarization
Method in brief: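 Reagents dispensed (10 nM TG4xF, 100 nM HIV-1 NC), plates spun, compounds pin-transferred, then incubated 1 hr at room temperature before FP imaging. Buffer: Hepes pH 7.5, 250mM NaCl, 1uM ZnCl2, 100 uM TCEP, 5 mM 2-mercaptoethanol.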
Potency means the concentration at half of the fitted maximal effect.

| Compound | Potency |
| --- | --- |
| O=C(c1ccncc1)N1CCC2(CCCN(Cc3ccccc3)C2)CC1 | > 20 µM (inactive) |
| COc1ccccc1CCn1c(=O)c(CCc2ccccc2)nc2cncnc21 | > 20 µM (inactive) |
| COc1ccc(C(=O)N2CCC[C@@]3(CCN(c4ccccc4)C3)C2)cc1 | > 20 µM (inactive) |
| CN(C)c1ccc(-c2cncnc2NCc2cccnc2)cc1 | > 20 µM (inactive) |
| Cc1cnc(CNc2cc(-c3ccc4c(c3)OCO4)ncn2)cn1 | > 20 µM (inactive) |
| O=C(c1ccco1)N1CCC[C@@]2(CCN(c3ncccn3)C2)C1 | > 20 µM (inactive) |
| Cc1cnc(CNc2ncncc2-c2cccc(NS(C)(=O)=O)c2)cn1 | > 20 µM (inactive) |
| O=C(c1cccc(F)c1)N1CCC[C@@]2(CCN(c3ncccn3)C2)C1 | > 20 µM (inactive) |
| COc1ccc(-n2c(=O)cnc3cnc(Nc4ccccc4)nc32)cc1 | > 4 µM (inactive) |
| CN(C)c1ncc2nc(-c3cc(F)cc(F)c3)c(=O)n(C[C@H]3CCCO3)c2n1 | > 20 µM (inactive) |
| COCCn1c(=O)c(CCc2ccccc2)nc2cnc(N3CCOCC3)nc21 | > 20 µM (inactive) |
| Cn1cc(-c2nc3cncnc3n(CCN)c2=O)c2ccccc21 | > 20 µM (inactive) |
| CCNc1ncc2nc(-c3ccccc3)c(=O)n(C[C@H]3CCCO3)c2n1 | > 20 µM (inactive) |
| O=C(c1csnn1)N1CCC2(CC1)CCN(c1cccc(-c3ccccc3)c1)CC2 | > 20 µM (inactive) |
| O=c1c(-c2cccs2)nc2cnc(N3CCNCC3)nc2n1-c1ccccc1 | 12.2 µM (inactive) |
| CN(Cc1ccco1)c1nc(-c2cccc(C#N)c2)nc2ccccc12 | > 20 µM (inactive) |
| COC(=O)N1CCC[C@@]2(CCN(Cc3cc(C(F)(F)F)cc(C(F)(F)F)c3)C2)C1 | > 20 µM (inactive) |
| COc1ccc2[nH]cc(CCNc3ccnc(-c4ccccc4C(F)(F)F)n3)c2c1 | > 20 µM (inactive) |
| COc1ccc(C(=O)N2CCC[C@@]3(CCN(Cc4ccncc4)C3)C2)cc1 | > 20 µM (inactive) |
| COCCn1c(=O)c(-c2cn(C)c3ccccc23)nc2cnc(OCc3ccccc3)nc21 | > 20 µM (inactive) |
| O=C(c1cc(C(F)(F)F)cc(C(F)(F)F)c1)N1CCC2(CC1)CN(c1ncccn1)C2 | > 20 µM (inactive) |
| CNc1ccnc(-c2ccccc2C)n1 | > 20 µM (inactive) |
| COCC(=O)N1CCC2(CCCN(C(=O)Nc3cccc(F)c3)C2)CC1 | > 20 µM (inactive) |
| O=C(c1ccco1)N1CCC2(CC1)CCN(c1ccc(-c3ccccc3)cc1)CC2 | > 20 µM (inactive) |
| COc1ccc(-n2c(=O)c(-c3ccc(Cl)cc3)nc3cncnc32)cc1 | > 4 µM (inactive) |
